Bioassay records as filed in PubChem.
Rows were chosen to be rich in hits. Some 4.1% of all compounds tested hit in one or more screens of this group.
Bfl-1 A1 inh = inhibitors of the anti-apoptotic protein A1, read as caspase activation | MEF A1-2A-BIM cells, Caspase-Glo 3/7 luminescence, 3 h; percent of clofoctol response, vehicle zero | caspase activation, % (test concentration not listed) | 330,000 compounds, 0.066% hits | AID 2462;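 active means over half of replicate activation scores above 10%, or exactly half above 10 with the replicate mean above 10; inconclusive means replicate mean below 10 yet half the replicates above 10; inactive means over half of replicates below 10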
aSyn UTR inh = MLPCN primary screen, SNCA 5' untranslated region; inhibition, % (tested at 7.5 µM); 300,000 compounds, 0.82% hits; alpha-synuclein 5'UTR reporter, inhibitor activity; in the data active means inhibition above about 60%; inconclusive means no clear call, values can overlap the other calls;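 further: H4 neuroglioblastoma cells stably carrying SNCA 5'UTR luciferase fusion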
CSC inhib = blocks cancer stem cells. cancer stem cell-like cells viability, luminescence. inhibition, % at 7.5 µM. 300,000 compounds, 1.1% hits; in the data active means inhibition above about 75%; inconclusive means no clear call, values can overlap the other calls; tested in HMLE shEcad cells
Beta cell apopt = blocks beta cell apoptosis | 300,000 compounds, 0.8% hits | protection from apoptosis, % (test concentration not listed) | AID 435005 | INS-1E cytokine-induced death, ATP luminescence, 48 h; percent of positive-control rescue, neutral wells zero;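 active means Every replicate reaches about 75%, or at least half do and their mean reaches it too, limit read from the data; inconclusive means At least half of replicates reach the limit but their mean does not; inactive means Under half of replicates reach the limit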;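 further: higher means more ATP so stronger rescue from cytokine killing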
Mdm2-MdmX inh = human Mdm2/MdmX binding inhibition; O15151+Q00987; SaOS-2 split-luciferase Mdm2/MdmX complementation, luminescence; inhibition, % at 8 µM; 330,000 compounds, 3% hits;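 active means inhibition of at least 50% at 8 µM in the primary screen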
Mdm2-MdmX conf = confirmation of human Mdm2/MdmX interaction inhibitors. shares compounds with Mdm2-MdmX inh. Mdm2-MdmX binding, luminescent assay. inhibition, % at 8 µM. 10,000 compounds, 55% hits; in the data active means inhibition above about 40%
Full FLuc ctr = counter-screen for Mdm2/MdmX inhibitors: full-length luciferase | shares compounds with Mdm2-MdmX inh | SaOS-2 full-length luciferase counterscreen, luminescence | inhibition, % at 8 µM | 6,200 compounds, 77% hits | AID 504607;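 active means mean inhibition at 8 µM reaching about 37%, which flags the compound as non-specific, limit read from the data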;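 further: p53-null SaOS-2 cells with luciferase driven by a doxycycline-inducible promoter; compound on cells about two nights before reading with doxycycline added after day one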
Each line names hits and unclear results; the compound was inactive in the other large screens (follow-up assays come after a bar, where shown); ! = not active in a repeat.

CCc1nnc(NC(=O)c2ccc(S(=O)(=O)N3CCc4ccccc4C3)cc2)s1	none
CCn1c(Cc2ccccc2)nnc1SCC(=O)N1CCCC1=O	none
Cc1noc(C)c1CSc1nc2[nH]ncc2c(=O)n1-c1ccccc1	aSyn UTR inh inconclusive, Mdm2-MdmX inh 69 | Mdm2-MdmX conf 68 | Full FLuc ctr 61
COc1ccccc1NC(=O)CCN1C(=O)/C(=C\c2cc(OC)c(OC)c(OC)c2)SC1=S	Mdm2-MdmX inh 52 | Mdm2-MdmX conf inactive
Cc1ccc(-c2c3c(nc4sc(C(N)=O)c(N)c24)CCC3)cc1	Mdm2-MdmX inh 56 | Mdm2-MdmX conf 55 | Full FLuc ctr 47
O=C(NNC(=O)C1CC1)c1ccc(F)cc1F	none (no result: aSyn UTR inh)
C#CCn1c(S(=O)(=O)Cc2ccccc2Cl)nc(-c2ccccc2)c1-c1ccccc1	Mdm2-MdmX inh 73 | Mdm2-MdmX conf 47 | Full FLuc ctr 84
CCOC(=O)C1=C(C)n2c(s/c(=C/c3cccc([N+](=O)[O-])c3)c2=O)=NC1c1ccc(O)c(OC)c1 (centres undefined)	Mdm2-MdmX inh 82 | Mdm2-MdmX conf 77 | Full FLuc ctr inactive
N=c1c2c(ncn1CCN1CCOCC1)Oc1ccc3ccccc3c1C2c1ccccc1 (centres undefined)	none
Cc1ccc(-c2nc3c(c(=O)[nH]c(=O)n3Cc3ccccc3)n2Cc2ccccc2)o1	none (no result: Bfl-1 A1 inh, CSC inhib, Beta cell apopt, Mdm2-MdmX inh)
Cc1cc(Oc2ccc(N)cn2)cc(C)c1Cl	none (no result: Beta cell apopt)
COc1cccc(CNC(=O)[C@@H](C)N2C(=O)N3CCc4c([nH]c5ccc(OC)cc45)C3(C)C2=O)c1 (some centres undefined)	none
CCN1C(=NCCCCO)N[C@@H](c2cccc(C(F)(F)F)c2)C(C(=O)OC)=C1C	none
COc1cc2c(cc1NC(=S)NC(=O)/C=C/c1ccco1)oc1ccccc12	Mdm2-MdmX inh 50 | Mdm2-MdmX conf inactive
CCCCNC(=S)N/N=C1\C(=O)c2cccc3cccc1c23	none
c1csc(-c2noc(CN3CCc4sccc4C3)n2)c1	none
COc1ccccc1/C=C/C1(C(=O)NC2CCCC2)CC(=O)N1c1ccccc1 (centres undefined)	Mdm2-MdmX inh 65 | Mdm2-MdmX conf 64 | Full FLuc ctr 79
CCCCCCCC(=O)N/N=C/c1ccc([N+](=O)[O-])o1	none
CCn1c(Oc2ccccc2C)nc2c1c(=O)n(C)c(=O)n2C	Mdm2-MdmX inh 57 (no result: CSC inhib, Beta cell apopt) | Mdm2-MdmX conf 42 | Full FLuc ctr 43
O=C(Sc1nnc(-c2ccccc2)o1)N1c2ccccc2Sc2ccccc21	Mdm2-MdmX inh 59.5 (no result: CSC inhib, Beta cell apopt) | Mdm2-MdmX conf inactive
CCOC(=O)c1[nH]c(C=O)c(C(=O)OCC)c1C	Mdm2-MdmX inh 65.3 | Mdm2-MdmX conf 59.0 | Full FLuc ctr 71.5
COc1ccccc1N1CCN(C(=O)C2c3ccccc3Oc3ccccc32)CC1	aSyn UTR inh 81, Mdm2-MdmX inh 64 | Mdm2-MdmX conf 56 | Full FLuc ctr 89
COc1ccc(OCC(=O)Nc2cc3oc4ccccc4c3cc2OC)cc1	Mdm2-MdmX inh 93 | Mdm2-MdmX conf 67 | Full FLuc ctr 89
CC1CCC/C=C/C(=O)c2c(O)cc(O)cc2CC(=O)O1 (centres undefined)	Mdm2-MdmX inh 100.3 | Mdm2-MdmX conf 98.5 | Full FLuc ctr 55.9
O=C(O)c1cc2c([nH]c1=O)CCCC2	none
CCO/C(=C/c1sc2ccc(OC)cc2[n+]1CCCS(=O)(=O)[O-])CC	none
O=C(Nc1ccc(F)cc1)c1nc(S(=O)(=O)Cc2ccccc2)ncc1Cl	aSyn UTR inh 67, CSC inhib 108, Mdm2-MdmX inh 96 | Mdm2-MdmX conf 95 | Full FLuc ctr 52
Cc1ccccc1OCC(=O)Nc1ccccc1N1CCCCC1	none
